Inconclusive results are not listed. Calls of active or inactive are those of the source. Calls come from the whole dose curve.
Experiment: qHTS for Inhibitors of the Functional Ribonucleoprotein Complex (vRNP) of Lymphocytic Choriomeningitis Arenaviruses (LCMV): Viability assay - Alamar blue signal for LCMV Confirmatory Screen
Details: LCMV vRNP confirmatory screen cells; series mostly up to 53.9 µM; viability change, negative = toxic: at the top concentration

| Compound | viability change, negative = toxic | Potency |
| --- | --- | --- |
| O=C(CCCN1CCN(c2ccc(F)cc2)CC1)NC1c2ccccc2CSc2ccccc21 (centres undefined) | -20.7% (inactive) |  |
| CO/C=C(/C(=O)OC)c1ccccc1Oc1cc(Oc2ccccc2C#N)ncn1 |  | 49.8 µM (active) |
| COc1ccc2c(c1OC)CN1CCc3cc4c(cc3C1C2)OCO4 (centres undefined) | -16.3% (inactive) |  |
| CCC[C@H](N[C@@H](C)C(=O)N1[C@@H]2CCCC[C@H]2C[C@H]1C(=O)O)C(=O)OCC | -11% (inactive) |  |
| CC(C)=CCC/C(C)=C/CC/C(C)=C/CC[C@]1(C)CCc2c(C)c(O)c(C)c(C)c2O1 | -1.54% [at 6 µM] (inactive) |  |
| O=C(Nc1ccc([N+](=O)[O-])cc1Cl)c1cc(Cl)ccc1O |  | 3.43 µM (active) |
| O=C(Nc1ccccc1)Nc1ccc(-c2ccc(C(=O)[C@H]3CCC[C@H]3C(=O)O)cc2)cc1 | -10.2% (inactive) |  |
| Cc1cnc(NC(=O)C2=C(O)c3ccccc3S(=O)(=O)N2C)s1 | -23.7% (inactive) |  |
| CNCCCC1c2ccccc2C=Cc2ccccc21 |  | 27.3 µM (active) |
| CCOC(=O)OCC/C(SC(=O)OCC)=C(\C)N(C=O)Cc1cnc(C)nc1N | 0.284% (inactive) |  |
| CCC(c1ccc(O)cc1)C(CC)c1ccc(O)cc1 (centres undefined) | 23.8% (inactive) |  |
| CC12C(=O)OC(=O)C1(C)C1CCC2O1 (centres undefined) |  | 8.63 µM (active) |
| Clc1nccc2c1ccc1ccccc12 | -18.9% (inactive) |  |
| O=c1ccc2ccc(O)c(O)c2o1 | -6.63% (inactive) |  |
| COC(=O)c1nc(Cl)c(Cl)nc1N |  | 6.11 µM (active) |
| COc1cc2c(cc1OC)CC(=O)N(CCCN(C)C[C@H]1Cc3cc(OC)c(OC)cc31)CC2 | -11.1% (inactive) |  |
| CCCCC/C(C=O)=C\c1ccccc1 | -17.8% (inactive) |  |
| CCCCC[C@H](O)/C=C/C=C/C/C=C\CCCC(=O)O | -17.3% [at 0.666 µM] (inactive) |  |
| C[C@]12CC[C@@H](O)C[C@H]1CC[C@@H]1[C@H]2CC[C@]2(C)C(=O)CC[C@@H]12 | -2.15% (inactive) |  |
| CC[C@@H](C(=O)O)[C@@H]1O[C@@H]([C@@H](C)[C@H](O)[C@H](C)C(=O)[C@H](CC)[C@H]2O[C@]3(C=C[C@@H](O)[C@]4(CC[C@@](C)([C@H]5CC[C@](O)(CC)[C@H](C)O5)O4)O3)[C@H](C)C[C@@H]2C)[C@@H](C)C[C@@H]1C |  | 4.44 µM (active) |
| NC(=O)N/N=C/c1ccc([N+](=O)[O-])o1 | 28.6% (inactive) |  |
| Cc1cc2c(C(C)C)c(O)c(O)c(C=O)c2c(O)c1-c1c(C)cc2c(C(C)C)c(O)c(O)c(C=O)c2c1O |  | 27.3 µM (active) |
| Oc1cc(Cl)ccc1Oc1ccc(Cl)cc1Cl |  | 44.4 µM (active) |
| CC(O)(P(=O)(O)O)P(=O)(O)O | 13.4% (inactive) |  |

Source: PubChem BioAssay AID1347088 (National Center for Advancing Translational Sciences (NCATS), 2019)
